Assay outcomes from PubChem.
In the library only some 7.9% were active in any assay of this set; here they are far more common.
Marburg entry inh = qHTS for inhibitors of binding or entry into cells for Marburg Virus. 300,000 compounds, 1.8% hits. Potency, µM (series often up to 37.8 µM), hits mostly inhibitors. Marburg virus pseudotyped entry inhibition, cell reporter; calls by dose curve; tested in HEK293 cells
Lassa entry inh = qHTS for Inhibitors of binding or entry into cells for Lassa Virus | Potency, µM (series often up to 37.9 µM), hits mostly inhibitors | 300,000 compounds, 1.2% hits | AID 540256, 2011 | Lassa virus pseudotype entry inhibition, cell reporter; calls by dose curve; tested in HEK293 cells; further: nearly all actives have a fitted effect of over 50% in size
HCV inhibitor = qHTS Assay for Inhibitors of Hepatitis C Virus (HCV); Potency, µM (series often up to 41.8 µM), actives largely listed as inhibitors; AID 651820, 2012; 340,000 compounds, 3.4% hits; Huh7.5.1 HCVcc-Cre infection, luciferase reporter, 44 h; active means well fitted inhibition curve with a large enough effect; inconclusive means small, poorly fitted or top-dose-only effect, or another doubt; inactive means no such curve, though single readings can be large or run the other way
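Whole-lifecycle infectious HCVcc-Cre system; cells 1,000/well, compound then virus (~0.5 moi) added 4 h after plating, 44 h culture. Luciferase read 15 sec following 15 min substrate incubation, room temp.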
HCMV inh = qHTS Assay for inhibitors of the human cytomegalovirus (HCMV). 410,000 compounds, 4.5% hits. activity change, negative = inhibition, % at 57.5 µM. HFF cells, HCMV-luciferase reporter, 72 h; active compounds read low; in the data active means activity change below about -60%; inconclusive means no clear call, values can overlap the other calls; inactive means above about -39%
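Luciferase read-out from HCMV-luciferase-infected HFFs (MOI 1 PFU/cell) 72 h post infection at 37C; compounds added after 16 h cell attachment; activity normalized between buffer-only basal and Salinomycin (10uM) inhibitor controls.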
FMDV antiviral = High Throughput Screening for Foot and Mouth Disease Virus Antivirals | FMDV antiviral cell-based qHTS | Potency, µM (series often up to 57.9 µM), hits mostly inhibitors | 410,000 compounds, 1.2% hits | AID 1159524, 2015; calls by dose curve; tested in HEK293T cells; further: read-out not given here; nearly all actives have a fitted effect of over 45% in size
Hits are given with their value; . = inactive; ? = inconclusive; / = not tested or not shown.

SMILES | Marburg entry inh | Lassa entry inh | HCV inhibitor | HCMV inh | FMDV antiviral
Cc1ccc(S(=O)(=O)c2nc(-c3ccccc3)oc2NCc2cccnc2)cc1 | . | . | 11.2µM | . | .
OC1CCN(Cc2ccc3c(c2)CN(Cc2ccc(Oc4ncccn4)cc2)CCO3)CC1 | / | / | / | / | .
O=C(NC(NC(=S)Nc1ccccc1Cl)C(Cl)(Cl)Cl)c1cccc(Cl)c1 (centres undefined) | ? | ? | ? | -98.7 | .
O=C(/C=C/c1cccs1)N1CCOCC1 | . | . | . | . | .
Nn1c(SCC(=O)Nc2ccc3c(c2)OCO3)nnc1-c1cccc(Cl)c1 | . | . | . | . | .
CCOC(=O)C1=C(c2cccc(Oc3ccccc3)c2)NC(=S)NC1C (centres undefined) | ? | ? | 8.91µM | ? | .
Cc1cccc(NCc2ccc(O)c3ncccc23)c1 | ? | ? | 7.08µM | -84.0 | .
Cc1cccc(C)c1NC(=O)CN(C)C(=O)c1ccc2c(=O)n3c(nc2c1)CCC3 | / | / | . | . | .
COc1ccccc1C1CC(=O)Nc2cc3c(cc21)OCCO3 (centres undefined) | 2.06µM | ? | ? | -85.0 | ?
CCCCn1c(N)c(N(CC)C(=O)C2CCC2)c(=O)[nH]c1=O | / | / | . | . | .
Cc1ccc(SCC(=O)Nc2ccc3c(c2)C(=O)N(C)C3=O)cc1 | / | / | . | . | .
Cc1cc(C(=O)C(=O)O)c(C)n1-c1ccc(Cl)c(Cl)c1 | ? | . | . | . | .
COc1ccc(S(=O)(=O)NCC(c2ccco2)N2CCN(c3ccc(F)cc3)CC2)cc1C (centres undefined) | / | ? | / | . | .
CCc1cc2c(nc1CC)CCN(CCC(C)=NOC[C@@H](C)[C@H](OCc1ccccc1)C(C)C)C2 | . | / | / | / | /
CCCOc1c(OC)cccc1C1CC(=O)Nc2cc3c(cc21)OCCO3 (centres undefined) | ? | ? | ? | . | .
Cc1occc1C(=O)N/N=C/c1c(O)ccc2ccccc12 | 3.5µM | ? | ? | -101 | .
Cc1nc2ccc(S(=O)(=O)N(C)CC(=O)Nc3ccc(C(C)C)cc3)cc2s1 | . | . | / | -60 | .
COc1cc(/C=N/NC(N)=S)cc(Br)c1OCc1ccccc1F | ? | ? | 8.9µM | ? | ?
NC(=S)N/N=C/c1ccccc1OCCSc1ccc(Cl)cc1 | ? | 3.7µM | ? | -69 | 35µM
O=C(Nc1ccc(CN2CCOCC2)cc1)c1cc2ccccc2o1 | ? | . | 35.5µM | . | /
COc1cccc(CN2CCC(n3cc(C(=O)NC4CCCC4)nn3)CC2)c1O | / | / | / | / | .
COc1cc(NC(=O)C2=C(C)OCCS2)c(Cl)cc1C(=O)NCCN(C)C | 10µM | . | ? | . | .
O=C(Nc1ccccc1N1CCCCC1)c1cccc([N+](=O)[O-])c1 | ? | ? | ? | . | .
COc1ccc(Cl)cc1C1CC(=O)Nc2cc3c(cc21)OCCO3 (centres undefined) | ? | . | / | -92.1 | .
C=CCOc1ccc(/C=C(\C#N)C(=O)Nc2ccccn2)cc1 | / | / | . | . | .
SMILES | Marburg entry inh | Lassa entry inh | HCV inhibitor | HCMV inh | FMDV antiviral
COc1ccc(C(=O)Nc2cnn(Cc3c(F)cccc3Cl)c2)cc1OC | / | / | 12.6µM | . | .
Nc1ccc(-c2nc3ccc(C(=O)O)cc3s2)cc1 | 0.461µM | 0.461µM | . | -84.6 | ?
CCOc1cc(N2CCOCC2)c(OCC)cc1NC(=O)c1cc(-c2ccco2)nc2ccccc12 | 16.4µM | ? | . | ? | /
O=C(CC[C@H]1O[C@@H](n2ccc(=O)[nH]c2=O)[C@H](O)[C@@H]1O)NCCc1c[nH]c2ccccc12 | / | / | / | . | .
Nc1nonc1C(=O)NCCNCc1c(OCc2ccccc2F)ccc2ccccc12 | ? | ? | 14.1µM | . | ?
CCOc1ccc(Br)cc1C1=CC(=O)C[C@H](c2ccc(OC)cc2)C1 | / | / | ? | . | .
CC1CCN(c2nc3ccc(C(=O)O)cc3s2)CC1 | ? | 0.631µM | . | -78.3 | ?
Cc1ccc(NS(=O)(=O)c2ccc3[nH]c(=O)[nH]c3c2)cc1 | / | / | . | . | .
COCCCNc1ncnc2sc(C(=O)N3CCOCC3)c(C)c12 | / | / | / | / | .
CC(=O)N1c2c(cc(Br)cc2S(=O)(=O)Nc2ccc(OC(F)(F)F)cc2)CC1C (centres undefined) | . | . | / | -82 | .
Cc1ccc(C)c(OCC(O)CN2CCC(CN3C(=O)c4cccc5cccc(c45)C3=O)CC2)c1 (centres undefined) | ? | ? | ? | . | ?
Cc1ccc2[nH]c3c(NCc4ccco4)ncnc3c2c1 | 10µM | . | 11.2µM | -93.6 | .
COc1ccccc1N(C)S(=O)(=O)c1ccc(C(=O)NCC(C)C)cc1 | . | ? | . | . | .
COC(=O)C[C@H]1C=C[C@H](NS(=O)(=O)c2cn(C)cn2)[C@@H](CO)O1 | / | / | / | . | .
Cc1cccc(C)c1C(OCCN(C)C)C1CCCCC1 (centres undefined) | 21µM | ? | ? | . | ?
O=C(O)c1ccc2nc(-c3ccccc3)sc2c1 | 1.46µM | 2.24µM | . | ? | 2.51µM
Nc1ccccc1S(=O)(=O)NCCCCc1ccccc1 | / | / | . | -100.3 | .
Cc1c(S(=O)(=O)Nc2ccc3c(c2)OCCO3)c(=O)n(C)c(=O)n1C | / | / | . | . | .
Cc1nn(C)cc1CN1CCCC(C(=O)c2ccc(-c3ccccc3)c(F)c2)C1 (centres undefined) | ? | ? | 10µM | ? | .
Cc1cccc(S(=O)C(c2ccccc2)c2ccccc2)c1 (centres undefined) | . | . | . | . | ?
O=c1c2cn[nH]c2nc(SCc2cccc(Br)c2)n1-c1ccc(Cl)cc1 | / | . | / | . | .
COc1cccc([C@H]2Oc3ccc(OC)cc3/C(=N\OC[C@@H](O)COCc3ccco3)[C@@H]2O)c1 | . | / | / | / | /
CC(=O)c1c(C)n(C)c2ccc(O)cc12 | . | . | . | . | .
C=CCn1c(SC(C)C(N)=O)nc2sc(CC)cc2c1=O (centres undefined) | . | . | . | . | .
CCc1c(C)nc2cc(-c3ccc(OC)c(OC)c3)nn2c1N1CCCC1 | ? | ? | 1.78µM | ? | /
O=C(Nc1cnn(Cc2ccc(Cl)cc2)c1)c1cccs1 | / | / | . | . | .
O=C(COc1cccc2c1CCN(Cc1ccc(Br)cc1)C2=O)N1CCOCC1 | ? | ? | 11.2µM | . | ?
COc1ccc(C(=O)Nc2cc(OC)ccc2OC)cc1 | . | . | 11.2µM | . | .
CN(CCc1ccccn1)C(=O)c1cc(COc2ccc(F)cc2F)on1 | . | . | . | ? | .
COc1ccc(C(CCNCc2ccc(OC(C)C)cc2)c2ccccc2OC)cc1 (centres undefined) | / | / | ? | -70.1 | ?
